Source: PubChem BioAssay (The Scripps Research Institute Molecular Screening Center)
In the library only some 4.8% were active in any assay of this set; here they are far more common.
hcDAF-12 act: activates DAF-12 receptor from parasite H. contortus; 1.4% of 370,000 active; activation, % at 6.8 µM; AID 652067; HEK293 hcDAF-12 lit1-tk-luc reporter, luminescence; 0% DMSO, 100% Δ7-dafachronic acid;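 active means activation above the mean of all tested compounds plus 3 SD, cut at about 5.5% in these data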
SMARCA2 act: increases SMARCA2 function in MMTV reporter cells; MG213 cells, MMTV-luciferase reporter, dexamethasone, overnight; activation, % at 9.1 µM; 1% of 370,000 active; in the data active means activation above about 7.8%
hgDAF12 agonist: activates the H. glycines DAF-12 receptor ligand-binding domain; HEK293 GAL4-hgDAF12 UAS-luciferase reporter, agonist luminescence; normalized to butyrate control; AID 687014; 1.8% of 370,000 active; activation, % at 6.8 µM;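 active means activation above a cutoff set at the mean of all screened compounds plus 3 SD, cut at about 10% in these data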
ssDAF-12 act: activators of S. stercoralis DAF-12 nuclear receptor | HEK293 ssDAF-12/GRIP1 lit1-tk-luc reporter, luminescence; % of 3 µM dafachronic acid response | activation, % at 6.8 µM | 1% of 370,000 active | AID 652126;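 active means activation above the mean over all tested compounds plus 3 SD, cut at about 0.9% in these data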
DAX1 inh-1: DAX1 (NR0B1) inhibition, primary screen; inhibition, % at 6.8 µM; 1.1% of 370,000 active; HEK293T StAR-luciferase reporter, SF-1/DAX-1 repression relief;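 active means inhibition above the mean over all tested compounds plus 3 SD, cut at about 3.6% in these data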;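 further: higher inhibition means more luminescence from relief of DAX-1 repression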
DAX1 inh-2: NR0B1 (DAX1) inhibition; P51843; HEK293 Gal4-DAX1 luciferase reporter, luminescence; inhibition, % at 6.75 µM; 0.99% of 340,000 active;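 active means inhibition above the mean over all tested compounds plus 3 SD, cut at about 4.2% in these data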;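 further: inhibition shows as a rise in luminescence from relieved DAX1 repression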
Target sequence (P51843 207-470 limits assumed): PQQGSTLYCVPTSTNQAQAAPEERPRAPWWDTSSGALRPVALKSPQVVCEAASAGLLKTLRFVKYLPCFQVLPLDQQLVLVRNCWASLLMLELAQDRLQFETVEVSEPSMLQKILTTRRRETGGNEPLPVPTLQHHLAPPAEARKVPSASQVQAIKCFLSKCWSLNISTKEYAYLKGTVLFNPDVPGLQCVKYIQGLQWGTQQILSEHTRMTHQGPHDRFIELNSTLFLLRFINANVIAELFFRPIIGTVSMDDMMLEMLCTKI
hgDAF12 ag: hgDAF-12 agonism, confirmation assay. shares compounds with hgDAF12 agonist. HEK293 GAL4-hgDAF12 luciferase reporter, agonist mode; percent of butyrate response. activation, % at 6.8 µM. 80% of 3,300 active. AID 743050;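 active means mean activation over triplicate wells above the hit cutoff derived from the earlier primary screen, cut at about 11% in these data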
LXR ag 2: activates human LXR-beta, counter-screen for DAF-12 agonists. shares compounds with hgDAF12 agonist. HEK293 Gal4-LXR luciferase reporter, 24 h. activation, % at 6.8 µM. 3,300 tested, under 10 active;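 active means mean activation of the triplicate above a set limit carried over from the primary screen, none filed active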
A number is an active result; . = inactive; / = no result given.

SMILES	hcDAF-12 act	SMARCA2 act	hgDAF12 agonist	ssDAF-12 act	DAX1 inh-1	DAX1 inh-2	hgDAF12 ag	LXR ag 2
O=C(O)CN1C(=O)/C(=C/C=C/c2ccccc2)SC1=S	.	.	.	.	.	.	/	/
C/C(N)=C(/C#N)C(=O)CSc1nnc(Nc2ccccc2)s1	.	.	15	.	.	.	.	.
Cc1ccc(-n2ncc3ccccc3c2=O)cc1Cl	.	.	18.6	.	.	4.7	15.1	.
O=C(N/N=C/C(Cl)=C/c1ccccc1)c1ccccn1	.	.	15	.	.	.	12	.
O=C(Nc1ncc([N+](=O)[O-])s1)c1cccc([N+](=O)[O-])c1	5.9	.	14	.	.	4.6	.	.
COc1ccccc1OCCCC(=O)Nc1nccs1	.	.	14	.	4.5	.	11	.
COC(CNC(=O)c1cc(C)nn1-c1ccccc1)OC	.	.	.	.	.	.	/	/
c1ccc(-c2cnc(-c3cccnc3)o2)cc1	.	.	.	.	.	.	/	/
CN(C)S(=O)(=O)c1ccc(C(=O)OCCc2ccccc2)cc1	.	.	.	.	.	.	/	/
O=C(c1cnn(-c2cccc(F)c2)c1)c1ccccc1O	.	.	15	.	.	5.0	16	.
COC(=O)c1sc2nc3c(cc2c1N)COC(C)(C)C3	.	.	16	.	4.0	.	17	.
COC(=O)CCNC(=O)c1nn(Cc2ccccc2)c(=O)c2ccccc12	.	.	.	.	.	.	/	/
Cc1ccc(NC(=S)NC2CCCC2)cc1C	.	.	.	.	.	.	/	/
Cc1ccc(C2=N/C(=C\N3CCCCC3)C(=O)O2)cc1	6.4	.	14	.	.	.	.	.
COc1ccc(N2CC(C(=O)N[C@@H](C)C(=O)N[C@H](CO)c3ccccc3)CC2=O)cc1 (stereo not given in full)	.	.	.	.	.	.	/	/
CCOC(=O)c1ccc2nc3c(cc2c1)CCS3	.	.	16	.	.	.	11	.
Oc1[nH]c2ccccc2c1N=Nc1nncc2ccccc12	.	.	16	.	.	.	12	.
O=C(Cc1ccccc1)c1ccc(O)cc1O	.	.	.	.	.	.	/	/
COC(=O)c1ccc(/C=C(\C#N)c2ccccn2)cc1	.	.	15	1.5	.	5.0	14	.
O=C(Nc1ccc(NC(=O)C2CCCCC2)cn1)c1ccco1	6.4	.	16	.	4.3	.	11	.
COc1ccc(/C=C(\NC(=O)c2ccc(C)cc2)C(=O)N2CCCCC2)cc1	.	.	.	.	.	.	/	/
Cc1ccc(S(=O)(=O)CCC(=O)OCCOc2cccc(Br)c2)cc1	.	.	.	.	.	.	/	/
COc1ccc(NC(=O)NCc2ccco2)c(OC)c1	.	.	.	.	.	.	/	/
O=C(/C=C/c1ccc2c(c1)OCO2)Nc1ccc(Cl)cn1	.	.	15	.	4.3	.	13	.
Cc1ccc(/C=C/C(=O)Nc2ccccc2C(N)=O)cc1	.	.	18	.	4.4	.	15	.
c1ccc(OCc2nnc3sc(-c4cccs4)nn23)cc1	.	.	.	.	.	.	/	/
CC(C)C(=O)Nc1nnc(Cc2ccccc2)s1	.	.	.	.	.	.	/	/
CCc1cc2c(NC(Cc3c[nH]c4ccccc34)C(=O)O)nc(C)nc2s1 (stereo not given)	.	.	.	.	.	.	/	/
Cc1occc1C(=O)N/N=C/c1ccc2c(c1)OCO2	5.7	.	15.7	.	.	.	21.4	.
COc1cccc(-c2cnc3c(NC=O)cc(-c4cc(OC)c(OC)c(OC)c4)cn23)c1	.	.	.	.	.	/	/	/
